# Screening results deposited in PubChem by National Center for Advancing Translational Sciences (NCATS).
# aSyn rescue: inhibitors of alpha-synuclein toxicity in yeast | Yeast expressing alpha-synuclein, growth rescue, BacTiter-Glo, 24 h | Potency, µM (top dose mostly 46.1 µM), for the others: at the highest dose growth rescue (activation), usual class: activators | 370,000 tested, 0.14% active | AID 652106; further: % of control where 0% means no effect; nearly all actives have a fitted effect of over 65% in size
#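 Galactose-induced alpha-syn yeast (OD600=0.02, raffinose-pregrown) + pinned cpd, 24 hr, 30 deg C; growth by BacTiter-Glo luminescence. Growth restoration scores as activation.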
# Mito fusion act: blocks mitochondrial division or promotes mitochondrial fusion; S. cerevisiae fusion-defective mutant growth rescue, CellTiterGlo 48 h; Potency, µM (highest dose often 46.1 µM), inactives show at the highest dose growth rescue (activation), hits mostly activators; 320,000 tested, 0.23% active; AID 485298; further: % of control where 0% means no effect; nearly all actives have a fitted effect of over 45% in size
#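 S. cerevisiae fusion-defective temperature-sensitive mutants (e.g. fzo1-1, mgm1-5) grown 48 h at 37C in YPEG (ethanol/glycerol non-fermentable) medium with 23 nl compound per well; growth rescue read as CellTiterGlo luminescence.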
# A-T KAP1 phos: candidate therapy for ataxia-telangiectasia; Potency, µM (doses to about 57.5 µM), for inactives: at the highest dose activation, actives largely listed as activators; 320,000 tested, 0.19% active; F2112 A-T fibroblasts, KAP-1 phosphorylation AlphaLISA; neocarzinostatin DNA damage 30 min before lysis; further: % of control where 0% means no effect; nearly all actives have a fitted effect of over 45% in size
#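 hTERT-immortalized A-T patient fibroblasts (F2112), 500 cells/well in OPTI-MEM, 1% FBS, got compounds for 60 min, then NCS for 30 min at 37C. Lysates were then assayed for phospho-KAP-1 by AlphaLISA (anti-pKAP1 donor, anti-KAP1 acceptor beads), 6 hr at 25C.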
# TDP-43 yeast inh: TDP-43 toxicity inhibition in yeast. Potency, µM (series often up to 46.1 µM), for inactives: at the top dose growth rescue (activation), most hits filed as activators. 410,000 tested, 1.8% active. TDP-43 expressing yeast growth rescue, BacTiter-Glo, 24 h; further: % of control where 0% means no effect; nearly all actives have a fitted effect of over 50% in size
#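 In this qHTS, compounds that restore growth of yeast expressing TDP-43 appear as activators. Cells (OD600=0.02, galactose medium, raffinose-pregrown) are incubated with compound 24 hr at 30 deg C and growth is quantified by BacTiter-Glo.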
# FUS suppressor: rescues growth of FUS-expressing yeast. 390,000 tested, 0.24% active. S. cerevisiae FUS-expressing, growth rescue, OD600, 24 h. Potency, µM (highest dose often 76.6 µM), hits mostly activators. AID 1347120;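 further: plate controls were DMSO vehicle for no effect and reference control for full effect; nearly all actives have a fitted effect of over 55% in size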
#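 Compound concentration series was pinned onto galactose-induced FUS-expressing yeast seeded at OD 0.005. Plates sat 24hr at 30C; absorbance at 600 nm gave growth. DMSO served as background control.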
# Abeta yeast res: restores growth of yeast expressing A-beta42 peptide | yeast expressing A-beta42, growth rescue, OD600, 48 h; response scale: 0% DMSO, 100% iron-clioquinol control | AID 1347071 | Potency, µM (series often up to 46.1 µM), usual class: activators | 410,000 tested, 0.063% active; further: nearly all actives have a fitted effect of over 55% in size
#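 Yeast A-beta toxicity model in growth medium with pinned compounds, 48 h at 30 C; growth read as absorbance at 600 nm. Normalized to FeCl3/clioquinol equimolar mix (positive) and DMSO (negative).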
# Active calls of the source: *; i = inactive; u = inconclusive; x = no result shown; ! = repeats disagree; [ ] = remark or other dose. An excerpt weighted towards active compounds, which were near 2.4% of everything screened. The call rests on the fitted dose curve; in most records, active means well fitted curve in the direction sought with a large enough effect; inconclusive means small, poorly fitted or top-dose-only effect, or another doubt; inactive means no such curve, though single readings can be large; an effect the other way counts as inactive or inconclusive. Potency means the concentration at half of the fitted maximal effect.
SMILES,aSyn rescue,Mito fusion act,A-T KAP1 phos,TDP-43 yeast inh,FUS suppressor,Abeta yeast res
CCCCOc1ccc(C(=O)NC2CCCCN(CC)C2=O)cc1 (stereo not drawn),x,x,x,x,i,x
COc1cc(-c2nnc3sc(Cc4ccc(Cl)cc4)nn23)cc(OC)c1OC,-1.4%,x,x,4.0%,i,i
CCCC(=O)N/C(N)=N/c1nc2ccccc2o1,-17.6%,4.0%,-7.7%,12.6µM*,i,i
COC(=O)c1ccccc1NC(=O)c1ccc2c(c1)CC(C)O2 (stereo not drawn),5.2%,7.6%,2.2%,12.6µM*,i,i
Cc1cccc(NC(=O)Cn2nnc(-c3ccccc3F)n2)c1C,x,x,x,x,i,x
CCOc1ccc(CCNC(=O)c2cc3c(s2)-c2ccccc2OC3)cc1OCC,-9.6%,x,x,4.9%,i,i
COc1ccc(C2=NOC(Cn3nc(C(=O)NCc4cccs4)cc3-c3ccccc3)C2)cc1 (stereo not drawn),1.0%,23.4%,0.6%,u,i,i
Cc1oc(-c2ccccc2Cl)nc1CS(=O)CC(=O)N1CCN(c2cccc(C(F)(F)F)c2)CC1 (stereo not drawn),x,x,x,u,25.1µM*,i
Cc1nc2c(OCCOc3ccccc3)cccn2c1N(C)C(=O)CCC1CCCC1,10.4%,x,x,u,i,i
CNC(=O)c1sc(-c2cccnc2)nc1C,3.2%,-0.7%,-10.0%,20.4%,i,i
CCOC(=O)c1ccc(NC(=O)c2ccc(-c3cccc(Cl)c3C)o2)cc1,x,x,x,23.5%,i,i
O=C(CSc1nc(=O)n2cc(Cl)ccc2n1)Nc1cccc2ccccc12,5.5%,3.8%,17.7%,7.08µM*,i,i
CCCCCC(=O)NC1CCCCN(Cc2ccc(C)cc2)C1=O (stereo not drawn),x,x,x,x,i,x
CC1CCCN(S(=O)(=O)c2ccc(CN3C(=O)c4cccnc4C3=O)cc2)C1 (stereo not drawn),0.562µM*,7.2%,5.7%,u,i,i
O=S(=O)(Nc1ccc(Br)cn1)c1ccc(Cl)s1,4.7%,6.5%,-0.6%,11.2µM*,i,i
COc1ccc(-c2csc(C(O)c3ccc(F)cc3)n2)cc1OC (stereo not drawn),12.9%,x,x,22.4µM*,i,i
CCOC(=O)c1c(C)[nH]c(C)c1C(=O)COC(=O)/C=C/c1cccc(Cl)c1,-1.6%,2.0%,-10.0%,u,x,i
O=S(=O)(NCCc1csc(-c2cccc(F)c2)n1)c1cc(F)ccc1F,x,x,x,2.51µM*,i,u
O=C(Nc1ccc(F)cc1)c1ccc(Cn2nc(N3CCN(c4ccccc4)CC3)ccc2=O)o1,x,x,x,22.4µM*,u,i
O=C(C(=Cc1ccc(F)cc1)c1ccccc1)c1ccc(O)cc1,-56.6%,x,x,8.7%,x,i
COc1ccc(C2C(C(=O)Nc3cc(OC)ccc3OC)CCC(=O)N2c2ccc(OC)cc2)cc1 (stereo not drawn),x,x,x,x,i,x
COc1cc(C(O)c2nc(-c3ccccc3OC)cs2)ccc1F (stereo not drawn),u,x,x,17.8µM*,i,i
Cc1ccc(CCNS(=O)(=O)c2ccc3c(c2)CC(C)N3C(=O)C2CCC2)cc1 (stereo not drawn),x,x,x,u,i,i
Cc1ccc2c(c1)C1CS(=O)(=O)N(CCc3ccccc3)C(=O)N1C2 (stereo not drawn),x,x,x,x,i,x
CCN(C(=O)[C@@H]1CCCN1C(=O)c1cccs1)c1nc2cc(Cl)ccc2s1,3.3%,u,4.8%,12.6µM*,i,i
SMILES,aSyn rescue,Mito fusion act,A-T KAP1 phos,TDP-43 yeast inh,FUS suppressor,Abeta yeast res
NNC(=S)Nc1ccc(OC(F)(F)F)cc1,-0.4%,-1.1%,-2.2%,2.7%,i,11.2µM*
CCn1c(COc2ccc(C)cc2)nnc1SCC(=O)Nc1cc(OC)ccc1OC,2.4%,1.2%,10.8%,12.6µM*,u,i
CCOc1nc(NC(=O)NS(=O)(=O)Oc2cccc(F)c2)nc(-c2ccccc2)n1,9.2%,x,x,0.0%,i,i
COc1ccc(/C=C/C(=O)N2CCN(S(=O)(=O)c3ccccc3Br)CC2)cc1OC,u,x,-7.7%,22.4µM*,u,i
Cc1ccccc1OCCCc1c(C)n[nH]c1C,8.0%,5.7%,1.4%,20µM*,i,i
CCc1ccc(N2C(=O)Cc3c2nc(N)c(C#N)c3N)cc1,-6.2%,5.2%,2.7%,-0.3%,25.1µM*,i
Cc1csc(NC(=O)c2sc3nc(-c4cccs4)ccc3c2N)n1,8.6%,11.2µM*,20.8%,-18.5%,i,i
O=C(N/N=C/c1cc(Br)cc(Cl)c1O)c1ccc2c(c1)OCO2,5.62µM*,x,x,6.31µM*,i,i
Cc1ccccc1N=C(NOCc1ccccc1)c1nonc1N,-8.4%,22.4µM*,1.6%,19.6%,i,u
Cc1ccc(C(=O)N/C(=C\c2ccccc2F)c2nc(=S)[nH][nH]2)cc1,-5.1%,3.4%,3.6%,-21.4%,i,i
O=C(Nc1nc(-c2ccccc2)cs1)C1c2ccccc2Oc2ccccc21,-0.6%,2.7%,5.4%,-2.7%,i,i
O=C(NCc1nc2cccnc2n1Cc1ccc(F)cc1)c1ccccc1C(F)(F)F,x,x,x,8.7%,i,i
CCCC1CCC(c2ccc(/C(N)=N/O)cc2)CC1 (stereo not drawn),-8.1%,u,9.6%,3.55µM*,i,i
CC(=O)c1ccc(N2CCN(C(=O)CCc3nnc4n(C)c(=O)c5sccc5n34)CC2)cc1,x,x,x,0.0%,i,i
Cc1ccc(C(=O)N2CCN(S(=O)(=O)c3cc(Br)ccc3Br)CC2)o1,-32.8%,6.3%,9.2%,20µM*,i,i
O=C(C1CCN(c2ncnc3c2sc2cccc(F)c23)CC1)N1CCN(Cc2ccc(F)cc2)CC1,x,x,x,x,i,x
CCCCN(CCCC)CCNC(=O)CNC(=O)c1cccs1,0.7%,31.6µM*,x,-17.9%,i,i
COc1ccc(/C(N)=N/OC(=O)CC2CCCCC2)cc1,-24.9%,1.1%,35.2%,3.16µM*,i,i
O=S(Cc1ccc(Br)cc1)Cc1nnc(SCc2c(F)cccc2Cl)n1-c1ccccc1 (stereo not drawn),9.5%,u,2.8%,14.3%,x,i
Cc1ccn2c(=O)nc(SCC(=O)Nc3cccc4ccccc34)nc2c1,15.3%,16.1%,6.5%,-1.8%,22.4µM*,i
